# Compounds with a hit are over-represented: about 19% of the library has one in this group of screens.
# HT1080 IDH1KD tx: qHTS for induction of synthetic lethality in tumor cells producing 2HG: qHTS for the HT-1080-IDH1KD cell line; Potency, µM (top dose mostly 46.1 µM), hits mostly cytotoxic; HT-1080 IDH1 knockdown viability, ATP luminescence, 48 h; actives 2% (n = 360,000)
#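 Cytotoxicity counter-line: IDH1KD HT-1080, 48 h, CellTiter-Glo. Curves classed by r2, magnitude and activity.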
# DT40 TDP1 CPT: qHTS for Inhibitors of human tyrosyl-DNA phosphodiesterase 1 (TDP1): qHTS in cells in presence of CPT; chicken DT40 Tdp1-/-;hTDP1 cells + 20 nM CPT, ATP luminescence, 48 h; Potency, µM (doses to about 46.2 µM), usual class: inhibitors; actives 12% (n = 420,000); AID 686979, 2013; further: nearly all actives have a fitted effect of over 55% in size
#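 Chicken DT40 Tdp1-/- cells stably complemented with human TDP1 were seeded at 400 cells/well in medium containing 20 nM camptothecin, exposed to pin-transferred compounds, and grown at 37 °C for at least 48 hr. Viability was read as ATP luminescence.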
# HT1080-NT tox: qHTS for induction of synthetic lethality in tumor cells producing 2HG: qHTS for the HT-1080-NT fibrosarcoma cell line; HT-1080-NT fibrosarcoma viability, CellTiter-Glo ATP luminescence, 48 h; Potency, µM (titrated, usually from 46.1 µM), most hits filed as cytotoxic; actives 1.6% (n = 360,000);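 further: NT is the 2HG producing partner of a matched IDH1 knockdown line; nearly all actives have a fitted effect of over 55% in size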
#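 HT-1080-NT; 750 cells/well; 5% FBS RPMI; 48 h compound, 37 degrees C; CellTiter-Glo luminescence; curve fitting and curve-class assignment.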
# IL-1B inflam inh: qHTS for Inhibitors of Inflammasome Signaling: IL-1-beta AlphaLISA Primary Screen; THP-1 LPS/ATP IL-1B secretion, AlphaLISA, 16 h; stronger effect = lower value; activity change, % at 57.5 µM; actives 4.7% (n = 360,000); in the data active means activity change below about -50%; inconclusive means mostly about -30% to -49%
#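 THP-1 cells pretreated 1 hr with compounds (up to 57.5 uM final), then stimulated with LPS (250 ng/mL final) plus ATP (1.25 mM final); secreted IL-1B measured by AlphaLISA after 16 hr, decreased signal indicating inhibition.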
# TDP1 cell noCPT: qHTS for Inhibitors of human tyrosyl-DNA phosphodiesterase 1 (TDP1): qHTS in cells in absence of CPT; actives 15% (n = 420,000); DT40 Tdp1-/- hTDP1 cells, no CPT, ATP luminescence, 48 h; Potency, µM (top dose mostly 46.2 µM), usual class: inhibitors; further: nearly all actives have a fitted effect of over 55% in size
#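 A cellular qHTS used chicken DT40 cells lacking endogenous Tdp1 but carrying stably transfected human TDP1. Compounds were applied without camptothecin, and cell growth kinetics were judged by ATP-dependent luminescence after ≥48 hr.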
# uPA surface inh: qHTS for Inhibitors of Cell Surface uPA Generation; cell surface uPA generation assay, qHTS; Potency, µM (top dose mostly 38.3 µM), most hits filed as inhibitors; actives 0.31% (n = 330,000); active means well fitted inhibition curve with a large enough effect; inconclusive means small, poorly fitted or top-dose-only effect; inactive means no such curve, though single readings can be large or run the other way; tested in mouse RAW 264.7 cells; further: nearly all actives have a fitted effect of over 55% in size
# Hits are given with their value; n = inactive; u = inconclusive; x = no result given; [ ] = another dose, or the depositor's remark. Unless noted, the call rests on the fitted dose curve; in most records, active means well fitted curve in the direction sought with a large enough effect; inconclusive means small, poorly fitted or top-dose-only effect, or another doubt; inactive means no such curve, though single readings can be large; an effect the other way counts as inactive or inconclusive.
SMILES,HT1080 IDH1KD tx,DT40 TDP1 CPT,HT1080-NT tox,IL-1B inflam inh,TDP1 cell noCPT,uPA surface inh
CO/N=C\CC(=O)Nc1ccc(Cl)cc1Cl,8.2µM,11.6µM,u,n,20.6µM,n
COc1ccc(N2CCN(C(=O)c3cc4c(=O)n(Cc5ccccc5)ccc4nc3C)CC2)cc1,n,u,n,n,u,n
N#Cc1cnn2c(=O)[nH]cnc12,n,n,n,n,n,x
CC1CCN(C(=O)CCNS(=O)(=O)c2ccc(Br)cc2)CC1,n,n,n[9.24 µM],n,n,n
CCC1CSC(Nc2ccc(C(=O)/C=C/c3ccc(Oc4ccccc4)cc3)cc2)=N1 (stereo not drawn),n,23.1µM,n,u,16.4µM,n
CCCn1c(N)c(N(CCOC)C(=O)COC(=O)COc2c(C)cc(C)cc2C)c(=O)[nH]c1=O,n,n,n,n,n,x
N#Cc1c(N)sc2c1CCN(CCc1ccccc1)C2,n,18µM,n,n,u,n
NC(=O)N/N=C/c1c(Sc2nnnn2-c2ccccc2)nc2ccccn2c1=O,n,2.9µM,n,-68,2.6µM,n
CCSc1nnc2ccc(-c3ccc(C)cc3)nn12,n,n,n,n,u,n
CCN(CC)c1cc(C)c2cc(NC(=O)c3ccccc3F)ccc2n1,n,20.6µM,n,-56.7,29.1µM,n
CCCS(=O)(=O)NC(=O)C1(C)CCCN(C(=O)COCc2ccccc2)C1 (stereo not drawn),n,n,u,n,n,x
O=C(NCc1cccnc1)c1cc(C2CCCN(S(=O)(=O)c3cccs3)C2)on1 (stereo not drawn),n,n,n,n,n,x
CS(=O)(=O)c1cccc(-c2nnc(NC(=O)c3ccc4ncsc4c3)o2)c1,n,n,n,n,n,n
N#CC1(NC(=O)CSc2nnc3n2CCCCC3)CCCCC1,n,n,n,n,n,n
COC(=O)c1cn(-c2nc3ccccc3s2)nn1,n,u,n,n,16µM,x
COc1ccc(CNC(=O)c2ccc(CS(=O)(=O)c3ccccc3OC)o2)cc1,x,n,x,x,u,x
c1ccc(Cc2nc3ccccc3n2Cc2ccccc2)cc1,u,n,n,n,u,n
Cc1ccc(C)c(CSC2=NCCN2S(=O)(=O)c2ccccc2)c1,n,18µM,n,n,16µM,n
C=CCN1c2ccccc2Sc2cnccc21,n,u,n,u,18.4µM,x
Cc1ccc(S(=O)(=O)/N=C(/c2ccc(F)cc2)N2CCCCC2)cc1,n,n,n,n,n,n
CNC(=O)[C@@H]1C[C@H](Sc2nc3ccccc3[nH]2)CN1Cc1cccc(C(F)(F)F)c1,x,n,x,x,n,x
O=Cc1ccc2c(c1)OCCOCCOCCOCCO2,n,n,n,n,n,x
CCNc1ncc2nc(-c3ccc(Cl)cc3)c(=O)n(CCC#N)c2n1,x,n,x,x,n,x
CCN1CCN(CCCOc2ccc(Cl)cc2Br)CC1,n,u,u,n,16µM,n
CC(C)(C)C(=O)N1CCN(c2ccc(NC(=O)c3ccc4c(c3)OCCO4)cc2)CC1,n,u,n,-77,u,n
SMILES,HT1080 IDH1KD tx,DT40 TDP1 CPT,HT1080-NT tox,IL-1B inflam inh,TDP1 cell noCPT,uPA surface inh
OCCN1CCN(Cc2ccc3c(c2)CN(Cc2cccc4ncccc24)CCO3)CC1,x,n[9.04 µM],x,x,u,x
CCOc1ccc(NC2=CC(=O)C(=O)c3ccccc32)cc1,u,2.3µM,u,-55,3.3µM,n
CCOC(=O)c1ccc(NC(=O)Cn2ncc(Cl)c(Cl)c2=O)cc1,4.6µM,2.3µM,16µM,-100,2.3µM,n
Cc1cc(C)c2oc(-c3cccc(NC(=O)COc4ccc(Cl)cc4C)c3C)nc2c1,x,5.01µM,x,x,n,x
Oc1ccc2ccccc2c1C=Nc1ccccc1-c1nc2ccccc2[nH]1,n,u,u,n,16µM,n
COc1ccc(Nc2ncc3c(n2)CCN(Cc2ccc(Br)s2)C3)c(OC)c1,x,21µM,x,x,13µM,x
C#CCCc1cscc1/C=[N+](\[O-])c1ccc(C(=O)OCC)cc1,n,23.1µM,n,n,u,n
COc1ccc(S(=O)(=O)N2C[C@H]3CON(C)[C@H]3C[C@H]2c2ccc(-c3cccc(F)c3)cc2)cc1,n,n,n,n,u,x
O=[N+]([O-])c1ccc(Sc2nccn2Cc2ccccc2)c([N+](=O)[O-])c1,u,6.5µM,n,-108,5.8µM,n
CC(NS(=O)(=O)c1ccc(OCC(=O)NCc2ccccn2)cc1)c1ccccc1 (stereo not drawn),n,u,n,n,n,n
OCCN(Cc1ccccc1)c1ncnc2sccc12,n,u,n,n,13µM,n
CC(C)Cc1nc2oc3c(NCCCN4CCOCC4)ncnc3c2c2c1CCC2,n,16µM,n,-59,u,x
CCOC(=O)C1=C(c2ccccc2)NC(SCC(=O)Nc2ccc(C)cc2)=C(C#N)C1c1ccco1 (stereo not drawn),u,u,u,n,u,n
CN(C)S(=O)(=O)c1cccc(NC(=S)NC2CCCCC2)c1,n,n,n,n,n,n
COc1cc2nc(C3CCC3)nc(N3CCN(c4ccccn4)CC3)c2cc1OC,n,9.2µM,n,-99.5,9.2µM,n
CC(=O)c1ccc(NC(=O)c2cnsn2)cc1,n,n,n,n,n,n
Cc1nc(N2CCC(C)CC2)c2c(C)c(C(=O)Nc3ccc4c(c3)OCCO4)sc2n1,n,u,n,u,u,u
CCn1c(SCC(=O)N2CCOCC2)nc2sc3c(c2c1=O)CCCC3,n,u,n,n,18µM,n
Cc1cc(C(=O)OCC(=O)Nc2ccc(F)cc2F)c(C)o1,n,n,n,-55,n,n

# Source: PubChem (National Center for Advancing Translational Sciences (NCATS))
